# Source: ChEMBL document CHEMBL5606460, “ASAP - DENV-2 NS2B-NS3 protease fluorescence single point” (2024)
# In all, about 2,000 compounds went through this assay and about 110 (5.5%) showed an effect of 50% or more. This excerpt belongs to a sample that is enriched for strong results.
# Target: Genome polyprotein (dengue virus type 2) (UniProt P29990)
# [1] = Thailand/16681/1984, Concentration 25.0 uM, Number of replicates 1.0
smiles,measurement,setting,value
Cc1cc(C(=O)N2CCN(C(=O)c3cc(C(C)(F)F)n[nH]3)CC2)cc2nn[nH]c12,inhibition,"Thailand/16681/1984, Concentration 49.5 uM, Number of replicates 2.0, Standard deviation 0.5040908488530289 %",1.22%
same,inhibition,"Thailand/16681/1984, Concentration 99.01 uM, Number of replicates 2.0, Standard deviation 0.07028947937337628 %",1.9%
same,inhibition,"Thailand/16681/1984, Concentration 198.0 uM, Number of replicates 2.0, Standard deviation 0.7181064342983147 %",2.65%
O=Cc1ccc(N2CCC(C(=O)N[C@@H](CCO)c3ccccc3F)CC2)cc1,inhibition,[1],11.4%
CNC(=O)[C@H]1CN(S(=O)(=O)c2ccc(Oc3ccccc3Cl)cc2)CCO1,inhibition,"Thailand/16681/1984, Concentration 49.5 uM, Number of replicates 2.0, Standard deviation 0.2669928674711758 %",-4.8%
same,inhibition,"Thailand/16681/1984, Concentration 99.01 uM, Number of replicates 2.0, Standard deviation 0.624095865646037 %",-4.22%
same,inhibition,"Thailand/16681/1984, Concentration 198.0 uM, Number of replicates 2.0, Standard deviation 0.6183745152543801 %",-5.47%
Nc1ccc(Cl)c2cccnc12,inhibition,"Thailand/16681/1984, Concentration 49.95 uM, Number of replicates 2.0, Standard deviation 3.8383177085719704 %",-6.59%
same,inhibition,"Thailand/16681/1984, Concentration 99.9 uM, Number of replicates 2.0, Standard deviation 5.003138959022175 %",-3.71%
Nc1cccc2c(Cl)ccnc12,inhibition,"Thailand/16681/1984, Concentration 49.95 uM, Number of replicates 2.0, Standard deviation 9.3539447807875 %",25.3%
same,inhibition,"Thailand/16681/1984, Concentration 99.9 uM, Number of replicates 2.0, Standard deviation 4.02175613474424 %",68.2%
Nc1ccnc2c(Cl)cccc12,inhibition,"Thailand/16681/1984, Concentration 49.95 uM, Number of replicates 2.0, Standard deviation 2.736837302484984 %",-9.22%
same,inhibition,"Thailand/16681/1984, Concentration 99.9 uM, Number of replicates 2.0, Standard deviation 4.13445849353631 %",-8.19%
CNC(=O)c1cc(Cl)ccc1NS(=O)(=O)c1ccc(C(=O)N(C)C)cc1,inhibition,"Thailand/16681/1984, Concentration 49.5 uM, Number of replicates 2.0, Standard deviation 0.43931539952348436 %",-0.006%
same,inhibition,"Thailand/16681/1984, Concentration 99.01 uM, Number of replicates 2.0, Standard deviation 1.0448066347124485 %",1.16%
same,inhibition,"Thailand/16681/1984, Concentration 198.0 uM, Number of replicates 2.0, Standard deviation 2.436767925477247 %",5.4%
O=Cc1ccc(N2CCC(C(=O)N3CCN(c4ccc(F)cc4F)CC3)CC2)cc1,inhibition,[1],11.4%
O=C(c1cc(Cl)ccc1NS(=O)(=O)c1ccc(Oc2ccccc2Cl)cc1)N1CCC[C@@H]1CO,inhibition,"Thailand/16681/1984, Concentration 49.5 uM, Number of replicates 2.0, Standard deviation 0.383564644131335 %",17.2%
same,inhibition,"Thailand/16681/1984, Concentration 99.01 uM, Number of replicates 2.0, Standard deviation 0.18466388793957156 %",85.5%
same,inhibition,"Thailand/16681/1984, Concentration 198.0 uM, Number of replicates 2.0, Standard deviation 0.022248141217142654 %",93.6%
CNC(=O)C[C@H]1CCCN1S(=O)(=O)c1ccc(Oc2ccccc2Cl)cc1,inhibition,"Thailand/16681/1984, Concentration 49.5 uM, Number of replicates 2.0, Standard deviation 0.32757728686835763 %",-0.145%
same,inhibition,"Thailand/16681/1984, Concentration 99.01 uM, Number of replicates 2.0, Standard deviation 1.5700018436077314 %",1.46%
same,inhibition,"Thailand/16681/1984, Concentration 198.0 uM, Number of replicates 2.0, Standard deviation 0.26515981673573996 %",3.55%
CNC(=O)[C@H]1CCN(S(=O)(=O)c2ccc(Oc3ccccc3Cl)cc2)C1,inhibition,"Thailand/16681/1984, Concentration 49.5 uM, Number of replicates 2.0, Standard deviation 0.2326651022960228 %",-2.7%
same,inhibition,"Thailand/16681/1984, Concentration 99.01 uM, Number of replicates 2.0, Standard deviation 1.0727392899756494 %",-1.81%
same,inhibition,"Thailand/16681/1984, Concentration 198.0 uM, Number of replicates 2.0, Standard deviation 0.8124211767562954 %",0.204%
CNC(=O)[C@H]1CCCN(S(=O)(=O)c2ccc(Oc3ccccc3Cl)cc2)C1,inhibition,"Thailand/16681/1984, Concentration 49.5 uM, Number of replicates 2.0, Standard deviation 1.3425926640552597 %",-1.55%
same,inhibition,"Thailand/16681/1984, Concentration 99.01 uM, Number of replicates 2.0, Standard deviation 1.1232771440198652 %",0.94%
same,inhibition,"Thailand/16681/1984, Concentration 198.0 uM, Number of replicates 2.0, Standard deviation 1.8999403128335026 %",2.72%
CNC(=O)C[C@H]1CCCCN1S(=O)(=O)c1ccc(Oc2ccccc2Cl)cc1,inhibition,"Thailand/16681/1984, Concentration 49.5 uM, Number of replicates 2.0, Standard deviation 0.6403061336392061 %",-1.92%
same,inhibition,"Thailand/16681/1984, Concentration 99.01 uM, Number of replicates 2.0, Standard deviation 0.5926288072768489 %",-0.478%
same,inhibition,"Thailand/16681/1984, Concentration 198.0 uM, Number of replicates 2.0, Standard deviation 0.4290957159902598 %",1.47%
CC[C@H]1CCN(C(=O)c2cc(Cl)ccc2NS(=O)(=O)c2ccc(Oc3ccccc3Cl)cc2)C1,inhibition,"Thailand/16681/1984, Concentration 49.5 uM, Number of replicates 2.0, Standard deviation 0.47789805764320614 %",46.7%
same,inhibition,"Thailand/16681/1984, Concentration 99.01 uM, Number of replicates 2.0, Standard deviation 0.11836183761011393 %",61.8%
same,inhibition,"Thailand/16681/1984, Concentration 198.0 uM, Number of replicates 2.0, Standard deviation 0.034704726588234404 %",73.4%
O=C(c1cc(Cl)ccc1NS(=O)(=O)c1ccc(Oc2ccccc2Cl)cc1)N1CC[C@H](CO)C1,inhibition,"Thailand/16681/1984, Concentration 49.5 uM, Number of replicates 2.0, Standard deviation 1.1631525408138252 %",2.87%
same,inhibition,"Thailand/16681/1984, Concentration 99.01 uM, Number of replicates 2.0, Standard deviation 1.2459174873464263 %",43.6%
same,inhibition,"Thailand/16681/1984, Concentration 198.0 uM, Number of replicates 2.0, Standard deviation 0.07742612093802895 %",97.8%
O=Cc1ccc(N2CCC(C(=O)Nc3c(F)cc(F)cc3[N+](=O)[O-])CC2)cc1,inhibition,[1],15.2%
Cc1cc(C(N)=O)c2cccc(Cl)c2n1,inhibition,"Thailand/16681/1984, Concentration 49.95 uM, Number of replicates 2.0, Standard deviation 7.126306314460823 %",-2.36%
same,inhibition,"Thailand/16681/1984, Concentration 99.9 uM, Number of replicates 2.0, Standard deviation 6.288884680839078 %",0.295%
O=Cc1ccc(N2CCC(C(=O)N3CCN(C(=O)OCc4ccccc4)CC3)CC2)cc1,inhibition,[1],11.5%
CC(C)COc1ccc(CNC(=O)C2CCN(c3ccc(C=O)cc3)CC2)cc1,inhibition,[1],2.46%
COC(=O)c1c[nH]c(-c2ccccc2C(=O)Nc2cnn(C)c2)c1,inhibition,"Thailand/16681/1984, Concentration 49.5 uM, Number of replicates 2.0, Standard deviation 4.6959836114984075 %",-3.99%
same,inhibition,"Thailand/16681/1984, Concentration 99.01 uM, Number of replicates 2.0, Standard deviation 3.634509710514387 %",-4.57%
same,inhibition,"Thailand/16681/1984, Concentration 198.0 uM, Number of replicates 2.0, Standard deviation 4.5675250537856 %",-3.67%
CCCN(C[C@H](O)COc1ccccc1C(=O)CCc1ccccc1)C(=O)C1CCN(c2ccc(C=O)cc2)CC1,inhibition,[1],15.7%
Cc1cc(CO)c2cccc(Cc3ccccc3C(=O)N3CC[C@@H](CO)C3)c2n1,inhibition,"Thailand/16681/1984, Concentration 49.95 uM, Number of replicates 2.0, Standard deviation 0.1537915321395842 %",-0.863%
same,inhibition,"Thailand/16681/1984, Concentration 99.9 uM, Number of replicates 2.0, Standard deviation 0.5490500301245094 %",3.93%
